Assay results from PubChem BioAssay AID591 (National Center for Advancing Translational Sciences (NCATS), 2007).
About 60 (0.1%) of roughly 59,000 compounds were called active. How the calls were made is not given here. What follows is part of a selection rich in actives, with near analogues and random picks from the rest.

Assay: qHTS Assay for Spectroscopic Profiling in A488 Spectral Region
Settings: compound autofluorescence; max dye equivalency: Compound Type: qHTS ECL - SigmaAldrich, hits give high values unless noted; outcome: dye equivalency, Compound Type: qHTS ECL - MLSMR unless noted
Description: NIH Molecular Libraries Screening Centers Network [MLSCN]
NIH Chemical Genomics Center [NCGC]
Occasionally, the artifactual effect may originate from the compounds own spectral or other biophysical properties which generally tend to track its assay concentration. Pre-screening/profiling the library with respect to the compounds spectral properties should help one exclude false positives early on. While the most informative fluorescent profiling data set is obtained by performing a full excitation and emission scan of each well by using a monochromator-based plate reader, such an approach is practical only on a very limited scale as scanning each well requires long time. An alternative approach, applied here, is to perform plate reader scans using selected excitation and emission wavelength pairs to generate a multidimensional relational database that correlates compound concentration and the respective relative fluorescence intensity at a given wavelength set. A standard curve of Alexa 488 (A488) present on each plate as six-point concentration series, was used to compute a normalized fluorescence response, termed dye-equivalent concentration, for each compound at each concentration.
NCGC Assay Protocol Summary:
100 mM Tris buffer, pH 8.0
The wells in columns 1 through 4 of a Kalypsys polypropylene 1536-well compound plate were filled with standard solutions of fluorophore corresponding to the spectral region of interest. Solutions of A488 were placed in the following wells: Y1, Z1: 3 mM, Y2, Z2: 300 uM, Y3, Z3: 30 uM, Y4, Z4: zero (DMSO), AA1, AB1: 3 uM, AA2, AB2: 900 nM, AA3, AB3: 300 nM, AA4, AB4: zero (DMSO).
Six uL of buffer were dispensed to 1536-well Greiner black plates. Compounds and dye standards (23 nL) were transferred via Kalypsys PinTool. The plates were incubated for 15 min at room temperature, and then read on ViewLux (Perkin-Elmer) High-throughput CCD imager using 480 nm and 540 nm excitation and emission filter set.
Keywords: NIH Roadmap, MLSCN, MLI, MLSMR, qHTS, NCGC, A488, A-488, Fluorescent Profiling.

Q: Which outcome does the source give for `O=C(O)[C@@H]1[C@@H](C(=O)O)[C@]23C[C@@]2(C(=O)O)[C@]2(C(=O)O)CCC3=C3CCCC312` here?
A: inactive [dye equivalency, Compound Type: qHTS ECL - NCI]

Q: Which outcome does the source give for `COc1ccc(OC)c(CN2C(=O)CCC2(C)C(=O)NC2CCCCCC2)c1` (stereo not given) here?
A: inactive

Q: Which outcome does the source give for `c1ccc(-c2cn3cccnc3n2)cc1` here?
A: inactive

Q: Which outcome does the source give for `O=C(c1ccco1)N1CCN(CC(=O)N(C2CCCCC2)C2CCS(=O)(=O)C2)CC1` (stereo not given) here?
A: inactive

Q: For `Clc1ccc(Cn2ncc3c(NCc4cccnc4)ncnc32)cc1`, which outcome is on record?
A: inactive [dye equivalency, Compound Type: qHTS ECL - DPISMR]

Q: Which outcome does the source give for `COC(=O)c1ccc(Oc2nc(NC(C)C)nc(SC)n2)cc1` here?
A: inactive [dye equivalency, Compound Type: qHTS ECL - DPISMR]

Q: With `CN(C)C(=O)c1ccc(-c2cncnc2NC2CCNCC2)cc1` as the molecule, how does the outcome read?
A: inactive [dye equivalency, Compound Type: qHTS ECL - Pharmacopeia]

Q: With `CCCCOc1ccc(NC(=O)CSCC(=O)OCC)cc1` as the molecule, how does the outcome read?
A: inactive

Q: For `CCOC(=O)c1cc2n(c1C)-c1ccccc1C2=O`, which outcome is on record?
A: inactive

Q: Which outcome does the source give for `c1ccc(-n2ncc3c2ncn2c(C4CCCCC4)nnc32)cc1` here?
A: inactive [dye equivalency, Compound Type: qHTS ECL - DPISMR]

Q: Which outcome does the source give for `CCOc1ccc(OCC)c(NC(=O)CN(C)S(=O)(=O)c2cccc3nsnc23)c1` here?
A: inactive

Q: Which outcome does the source give for `Cc1c(C)c2cc3c4c(oc3c(C)c2oc1=O)CCCC4` here?
A: inactive

Q: With `COCCn1c(=O)c(-c2ccc(OC)cc2)nc2cnc(Oc3cccc(Cl)c3)nc21` as the molecule, how does the outcome read?
A: inactive [dye equivalency, Compound Type: qHTS ECL - Pharmacopeia]

Q: With `CCOc1ccccc1NC(=O)Nc1cc(OC)ccc1OC` as the molecule, how does the outcome read?
A: inactive [dye equivalency, Compound Type: qHTS ECL - DPISMR]

Q: For `COc1ccc(C2/C(=C(/O)c3ccc(OC(C)C)cc3)C(=O)C(=O)N2CCCN2CCOCC2)cc1` (stereo not given), which outcome is on record?
A: inactive

Q: With `CN1CCN(S(=O)(=O)c2ccc3[nH]cc(C(=O)O)c(=O)c3c2)CC1` as the molecule, how does the outcome read?
A: inactive [dye equivalency, Compound Type: qHTS ECL - DPISMR]

Q: Which outcome does the source give for `CC(c1ccco1)N(C(=O)c1ccc(S(=O)(=O)N2CCCCC2)cc1)c1ccccn1` (stereo not given) here?
A: inactive

Q: Which outcome does the source give for `COC(=O)C(C)N(C#N)c1nc(C)nc(C)n1` (stereo not given) here?
A: inactive [dye equivalency, Compound Type: qHTS ECL - DPISMR]

Q: Which outcome does the source give for `COCCn1c(=O)c(CCc2ccccc2)nc2cnc(N3CCNCC3)nc21` here?
A: inactive [dye equivalency, Compound Type: qHTS ECL - Pharmacopeia]

Q: Which max dye equivalency does the source give for `O=C(O)c1c(Br)c(Br)c(Br)c(Br)c1C1c2ccc(O)cc2Oc2cc(O)ccc21` here?
A: 15 nM [Compound Type: qHTS ECL - NCI, hits give high values] (active)

Q: With `CN1CCN(C(=O)C2C3C=CC(C3)C2C(=O)O)CC1` (stereo not given) as the molecule, how does the outcome read?
A: inactive

Q: Which outcome does the source give for `O=c1c(-c2ccc(F)cc2)nc2cnc(N3CCNCC3)nc2n1Cc1cccs1` here?
A: inactive [dye equivalency, Compound Type: qHTS ECL - Pharmacopeia]

Q: For `CCOC(=O)N1CCN(C(=O)c2ccc3nc4cc(Cl)ccc4c(=O)n3c2)CC1`, which outcome is on record?
A: inactive

Q: For `c1csc(CN2CCN(Cc3cccs3)C2c2cccs2)c1`, which outcome is on record?
A: inactive

Q: With `CCCCCN(C(=O)NC(=O)Nc1ccccc1OC)S(C)(=O)=O` as the molecule, how does the outcome read?
A: inactive

Q: Which outcome does the source give for `COCCNc1ncnc2ccc(-c3cccnc3)cc12` here?
A: inactive [dye equivalency, Compound Type: qHTS ECL - Pharmacopeia]

Q: Which max dye equivalency does the source give for `CCOC(=O)c1cc2n(c1N)-c1ccccc1C2=O` here?
A: 39 nM [Compound Type: qHTS ECL - DPISMR, hits give high values] (active)

Q: With `COc1ccc2oc(C)c(NC(C)=O)c2c1` as the molecule, how does the outcome read?
A: inactive

Q: For `CC(Sc1sc(=S)sc1SC(C)C(=O)O)C(=O)O` (stereo not given), which outcome is on record?
A: inactive

Q: Which outcome does the source give for `NC(=O)CSC1=Nc2ccccc2C2=NC(CCC(=O)NCc3ccc(F)cc3)C(=O)N12` (stereo not given) here?
A: inactive [dye equivalency, Compound Type: qHTS ECL - DPISMR]

Q: With `CCOC(=O)C1CCN(Cc2coc3ccc(Cl)cc3c2=O)CC1` as the molecule, how does the outcome read?
A: inactive [dye equivalency, Compound Type: qHTS ECL - DPISMR]

Q: Which outcome does the source give for `CC(=O)c1c(C)[nH]c(C(=O)NCCCN2CCCC2)c1C` here?
A: inactive

Q: For `Nc1nc(N)c2[nH]c(CNc3ccc(C(=O)O)cc3)nc2n1`, which outcome is on record?
A: inactive [dye equivalency, Compound Type: qHTS ECL - NCI]

Q: With `CCC(C)n1[nH]c(=O)cc1N` (stereo not given) as the molecule, how does the outcome read?
A: inactive

Q: Which outcome does the source give for `CCc1nnc(NC(=O)c2c(O)c3c([nH]c2=O)CCCC3)s1` here?
A: inactive

Q: For `CCCc1nc2ccccc2c(C(=O)OCc2nnc(-c3cc(OC)c(OC)c(OC)c3)o2)c1CC`, which outcome is on record?
A: inactive

Q: For `CN(Cc1ccco1)c1cc(-c2ccccc2C(F)(F)F)ncn1`, which outcome is on record?
A: inactive [dye equivalency, Compound Type: qHTS ECL - Pharmacopeia]

Q: For `O=C(NCc1ccc(Cl)cc1)c1cc2c(nc3sccn32)s1`, which outcome is on record?
A: inactive

Q: With `COCCn1c(=O)c(-c2cccs2)nc2cnc(N3CCN(C)CC3)nc21` as the molecule, how does the outcome read?
A: inactive [dye equivalency, Compound Type: qHTS ECL - Pharmacopeia]

Q: For `CC1CN(C2CCN(C(=O)COc3ccccc3)CC2)CC(C)O1` (stereo not given), which outcome is on record?
A: inactive

Q: With `CCN(Cc1nc2ccccc2c(=O)[nH]1)Cc1cc(=O)oc2cc(C)c(C)cc12` as the molecule, how does the outcome read?
A: inactive

Q: With `Oc1c(Br)cc(CN(Cc2cc(Br)c(O)c(Br)c2)C2CCCCC2)cc1Br` as the molecule, how does the outcome read?
A: inactive [dye equivalency, Compound Type: qHTS ECL - NCI]

Q: Which outcome does the source give for `CCOC(=O)N1CCC(C(N)=O)CC1` here?
A: inactive

Q: With `COC(=O)Cc1nc2ccccc2[nH]1` as the molecule, how does the outcome read?
A: inactive [dye equivalency, Compound Type: qHTS ECL - DPISMR]

Q: Which outcome does the source give for `Cn1cccc1C(=O)N1CCC2(CC1)CN(c1cccc(-c3ccccc3)c1)C2` here?
A: inactive [dye equivalency, Compound Type: qHTS ECL - Pharmacopeia]

Q: For `CS(=O)(=O)N(CC(=O)NCc1ccco1)c1ccc2c(c1)OCO2`, which outcome is on record?
A: inactive [dye equivalency, Compound Type: qHTS ECL - DPISMR]

Q: Which outcome does the source give for `Brc1ccc(Nc2c3c(nc4ncnn24)CCC3)cc1` here?
A: inactive

Q: For `CNC(=O)n1ccc(C(=O)N2CCCCC2)n1`, which outcome is on record?
A: inactive [dye equivalency, Compound Type: qHTS ECL - DPISMR]

Q: For `COc1cc(C2C(C#N)=C(N)Oc3n[nH]c(-c4ccccn4)c32)cc(OC)c1OC` (stereo not given), which outcome is on record?
A: inactive

Q: Which outcome does the source give for `CCON=C1C(C)(C)C(C)(C)C(C)(C)C1(C)C` here?
A: inactive [dye equivalency, Compound Type: qHTS ECL - NCI]

Q: For `Cn1c(=O)[nH]c(=O)c2c1nc(NCCCn1ccnc1)n2Cc1cccc(Br)c1`, which outcome is on record?
A: inactive [dye equivalency, Compound Type: qHTS ECL - DPISMR]

Q: With `CCOc1ccc(-n2c(SC(C)C(=O)OC)nc3c(c2=O)SCC3)cc1` (stereo not given) as the molecule, how does the outcome read?
A: inactive

Q: With `COc1ccccc1CNc1ncncc1-c1cccc(NS(C)(=O)=O)c1` as the molecule, how does the outcome read?
A: inactive [dye equivalency, Compound Type: qHTS ECL - Pharmacopeia]

Q: Which outcome does the source give for `CCCC1C(c2ccccc2)C(C#N)(C#N)C2(C#N)CC1(N)NC2=O` (stereo not given) here?
A: inactive [dye equivalency, Compound Type: qHTS ECL - DPISMR]

Q: With `COc1ccc(CCN2C(=O)c3[nH]nc(-c4ccccc4O)c3C2c2ccc(C)cc2)cc1OC` (stereo not given) as the molecule, how does the outcome read?
A: inactive [dye equivalency, Compound Type: qHTS ECL - DPISMR]

Q: Which outcome does the source give for `CCCOc1ccccc1C(=O)NCCCC(=O)O` here?
A: inactive

Q: Which outcome does the source give for `FC(F)(F)c1cccc(Nc2ncnc3ccccc23)c1` here?
A: inactive [dye equivalency, Compound Type: qHTS ECL - DPISMR]

Q: For `Cc1ccc(S(=O)(=O)N2CCN(Cc3cccc(C)c3O)CC2)cc1`, which outcome is on record?
A: inactive

Q: Which outcome does the source give for `CCn1ccnc1C[C@@H]1COc2ccccc2O1` here?
A: inactive [dye equivalency, Compound Type: qHTS ECL - SigmaAldrich]

Q: For `O=C(CCS(=O)(=O)c1cccc2nonc12)NCCc1ccccc1Cl`, which outcome is on record?
A: inactive

Q: Which outcome does the source give for `COc1ccc(-c2nc3cnc(Oc4ccccc4)nc3n(Cc3cccs3)c2=O)cc1` here?
A: inactive [dye equivalency, Compound Type: qHTS ECL - Pharmacopeia]

Q: With `O=C(NC1(C(F)(F)F)N=C2SCCN2C1=O)c1ccco1` (stereo not given) as the molecule, how does the outcome read?
A: inactive

Q: Which outcome does the source give for `COc1cccc(Cn2c(=O)c(CCc3ccccc3)nc3cnc(N(C)C)nc32)c1` here?
A: inactive [dye equivalency, Compound Type: qHTS ECL - Pharmacopeia]

Q: Which outcome does the source give for `COc1ccc(OCc2cccc(C(=O)N3CCCC3)c2)cc1` here?
A: inactive

Q: With `Cc1nc2cnc(N3CCNCC3)nc2n(Cc2ccc(F)cc2)c1=O` as the molecule, how does the outcome read?
A: inactive [dye equivalency, Compound Type: qHTS ECL - Pharmacopeia]

Q: Which outcome does the source give for `CCc1nc(C)cn1S(=O)(=O)c1cc(OC)c(C)cc1C` here?
A: inactive

Q: Which outcome does the source give for `O=c1c(-c2ccc(F)cc2)nc2cnc(N3CCOCC3)nc2n1-c1ccccc1` here?
A: inactive [dye equivalency, Compound Type: qHTS ECL - Pharmacopeia]

Q: Which outcome does the source give for `COc1ccc2nc(NC3=NCN(CC4CCCO4)CN3)nc(C)c2c1` (stereo not given) here?
A: inactive

Q: Which outcome does the source give for `O=C(CN1CCN(c2ncc(C(F)(F)F)cc2Cl)CC1)Nc1ccc2c(c1)OCO2` here?
A: inactive

Q: Which outcome does the source give for `CCOC(=O)CSc1nnc(-c2ccncc2)o1` here?
A: inactive [dye equivalency, Compound Type: qHTS ECL - DPISMR]
